From PubChem BioAssay (Tox21)
Results filed as inconclusive are left out. Active and inactive are the calls of the source. Unless noted, calls come from the whole dose curve; as a rule, active = well fitted curve in the direction sought with a large enough effect in the repeat runs; inconclusive = weak or mixed curves; inactive = no such curve, though single readings can be large; an effect the other way counts as inactive or inconclusive.

What was measured:
[1] = qHTS assay to identify small molecule agonists of the estrogen receptor alpha (ER-alpha) signaling pathway in the presence of an antagonist - cell viability counter screen (AID 1259386);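 note: series mostly up to about 92 µM; cells exposed to compounds for 22 h at 37 °C before the viability read; nearly all actives have a fitted effect of over 30% in size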
How it was run: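 In this counter screen, compound effects on VM7Luc4E2 viability were tested in the presence of the antagonist ICI-182,780 at 10.0nM final. Compounds were dosed at 15 concentrations, exposure lasted 22hr, and the CellTiter-Fluor signal was read.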

[2] = molecular target: Progesterone receptor (Homo sapiens) (UniProt P06401); experiment: qHTS assay to identify small molecule agonists of the progesterone receptor (PR) signaling pathway (AID 1346784; calls by dose curve; note: nearly all actives have a fitted effect of over 30% in size; note: potency is the fitted concentration of half-maximal effect)
How it was run: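 HEK 293T PR-UAS-bla reporter cells, 2% charcoal-stripped FBS; 6 hr settle at 37C/5% CO2, compound (DMSO) 16 hr, LiveBLAzer B/G FRET substrate 2 hr RT, fluorescence intensity read.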

[3] = qHTS assay to identify small molecule antagonists of the progesterone receptor (PR) signaling pathway - cell viability counter screen (AID 1346798); note: series mostly up to about 92 µM; nearly all actives have a fitted effect of over 50% in size
How it was run: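 Luminescence readout (CellTiter-Glo, 30 min, RT) of viability in PR-UAS-bla HEK293T cells exposed to compound and R5020 agonist for 16 hr at 37C, 5% CO2; run in the same wells as the beta-lactamase reporter read.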

[4] = qHTS assay to identify small molecule agonists of the progesterone receptor (PR) signaling pathway - cell viability counter screen (AID 1346799; calls by dose curve; note: nearly all actives have a fitted effect of over 45% in size)
How it was run: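 HEK293T PR-UAS-bla, 3,000 cells/well, 2% charcoal-stripped FBS; 6 h settle, compound 16 h at 37C/5% CO2; LiveBLAzer 2 h RT, then CellTiter-Glo 30 min RT, luminescence read.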

[5] = qHTS assay to identify small molecule antagonists of the TGF-beta/Smad signaling pathway - cell viability counter screen (AID 1346824); note: nearly all actives have a fitted effect of over 50% in size
How it was run: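 Cytotoxicity counter-screen run in the same wells as the beta-lactamase Smad reporter read: CellTiter-Glo luminescence after 30 min at room temperature. HEK 293T SBE-bla cells had 5 hr compound exposure at 37 C with TGF-beta1 (0.25 ng/mL stock).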

[6] = qHTS assay to identify small molecule agonists of the TGF-beta/Smad signaling pathway - cell viability counter screen (AID 1346829); note: top concentration of the series differs between compounds; nearly all actives have a fitted effect of over 45% in size
How it was run: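 Luminescence from CellTiter-Glo, read after a 30 min room-temperature incubation, gives cell viability of SBE-bla HEK 293T cells treated 5 hr with compounds at 37 C.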

[7] = qHTS assay to identify small molecule agonists of the TGF-beta/Smad signaling pathway (AID 1346859; active = well fitted activation curve with a large enough effect in the signal ratio in the repeat runs, not every such curve was filed as active; the % refers to the signal ratio; note: series mostly up to about 77 µM)
How it was run: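 Read-out: fluorescence at 460 and 530 nm (405 nm excitation) after a 2 hr room-temperature incubation with beta-lactamase FRET substrate. SBE-bla HEK 293T cells had been treated with test compounds for 5 hr at 37 C.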

[8] = molecular target: Thyrotropin-releasing hormone receptor (Homo sapiens) (UniProt P34981); experiment: qHTS assay to identify small molecule antagonists of the thyrotropin-releasing hormone receptor (TRHR) signaling pathway (AID 1346877; active = well fitted inhibition curve with a large enough effect in the repeat runs, not every such curve was filed as active; note: series mostly up to about 51 µM)
How it was run: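 Kinetic fluorescence (3 min, 1 s resolution) following stimulation with TRH at 1 nM final; HEK293 cells bearing human TRHR; 5 min compound preincubation at RT; concentration-response over 15 points, triplicates.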

[9] = molecular target: Thyrotropin-releasing hormone receptor (Homo sapiens) (UniProt P34981); experiment: qHTS assay to identify small molecule agonists of the thyrotropin-releasing hormone receptor (TRHR) signaling pathway (AID 1346891; calls by dose curve;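 note: HEK293 cells expressing TRHR with calcium dye readout; series mostly up to about 58 µM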)
How it was run: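 HEK293/TRHR cells, 1500 per well, 18 h 37 °C; Ca dye 2 h 37 °C; pin-tool compound addition (agonist mode); kinetic fluorescence 3 min, 1 s reads; 15 concentrations, triplicate.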

[10] = Human pregnane X receptor (PXR) small molecule agonists, qHTS cell viability counter screen (AID 1346977); note: nearly all actives have a fitted effect of over 50% in size; note: potency is the fitted concentration of half-maximal effect
How it was run: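 Fluorescence read-out (CellTiter-Fluor) of viability in PXR-Luc HepG2 cells, multiplexed with the luciferase agonist read. Compounds in DMSO added after 5hr plating; 24hr total exposure at 37C, 5% CO2.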

[11] = Caspase-3/7 induction in HepG2 cells by small molecules, qHTS assay (AID 1346978); note: nearly all actives have a fitted effect of over 15% in size; note: potency is the fitted concentration of half-maximal effect
How it was run: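 Caspase-3/7 induction was measured by Caspase-Glo 3/7 luminescence (30 min, room temperature) after a 17 hr compound exposure of wild-type HepG2 cells seeded at 2,000 per well and pre-incubated 5 hr.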

[12] = Caspase-3/7 induction in CHO-K1 cells by small molecules, qHTS cell viability counter screen (AID 1346979); note: nearly all actives have a fitted effect of over 35% in size; note: potency is the fitted concentration of half-maximal effect
How it was run: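 CHO-K1 wt, 1,500 cells/well; 5hr pre-incubation 37C/5% CO2; compound pin transfer (DMSO); 16hr exposure; CellTiter-Fluor added, 1hr, fluorescence read.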

[13] = Caspase-3/7 induction in CHO-K1 cells by small molecules, qHTS assay (AID 1346980); note: nearly all actives have a fitted effect of over 15% in size
How it was run: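 Luminescent Caspase-Glo 3/7 read (30min, room temperature) quantified apoptosis induction. Cells were wild-type CHO-K1, treated with compound for 17hr at 37 C and 5% CO2.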

[14] = Caspase-3/7 induction in HepG2 cells by small molecules, qHTS cell viability counter screen (AID 1346981); note: nearly all actives have a fitted effect of over 30% in size; note: potency is the fitted concentration of half-maximal effect; for activity change, negative = cytotoxicity: series mostly up to about 92 µM
How it was run: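 In this quantitative HTS counter screen, compounds delivered in DMSO were left on unmodified HepG2 cells for 16 hr at 37 C. Viability was then determined fluorometrically with CellTiter-Fluor, in parallel with caspase-3/7 induction in the same wells.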

[15] = molecular target: Nuclear receptor subfamily 1 group I member 2 (Homo sapiens) (UniProt O75469); experiment: Human pregnane X receptor (PXR) activation by small molecules, qHTS assay (AID 1346985); note: nearly all actives have a fitted effect of over 40% in size; note: potency is the fitted concentration of half-maximal effect
How it was run: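 DPX-2 cells (HepG2 co-transfected with a PXR response element and a CYP3A4-promoter luciferase construct) were seeded at 2,000 per well, rested 5 hr at 37C, then exposed to DMSO-dissolved compounds for 24 hr. Activation was read as luciferase luminescence.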

[16] = molecular target: Cytochrome P450 2D6 (Homo sapiens) (UniProt P10635); experiment: Cytochrome P450 Family 2 Subfamily D Member 6 (CYP2D6) small molecule antagonists: luciferase reporter qHTS assay (AID 1671196); note: nearly all actives have a fitted effect of over 50% in size; note: potency is the fitted concentration of half-maximal effect; for activity change, negative = inhibition: series mostly up to about 120 µM
How it was run: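 Test chemicals meet CYP2D6 plus proluciferin substrate (10 min, RT); NADPH regenerating solution then drives turnover for 1 h. Detection reagent halts the reaction; luminescence measured after 20 min.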

[17] = molecular target: Nuclear receptor subfamily 1 group I member 2 (Homo sapiens) (UniProt O75469); experiment: Human pregnane X receptor (PXR) small molecule agonists, qHTS assay (AID 1346982); note: nearly all actives have a fitted effect of over 35% in size; note: potency is the fitted concentration of half-maximal effect
How it was run: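 Reporter HepG2 cells expressing PXR-Luc are cultured in charcoal-stripped FBS (5%), treated with compounds for 24 hr at 37 C, and assayed by ONE-Glo luminescence after 30 min at room temperature.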

[18] = molecular target: Progesterone receptor (Homo sapiens) (UniProt P06401); experiment: qHTS assay to identify small molecule antagonists of the progesterone receptor (PR) signaling pathway (AID 1346795; active = well fitted inhibition curve with a large enough effect in the signal ratio in the repeat runs, not every such curve was filed as active; the % refers to the signal ratio; note: potency is the fitted concentration of half-maximal effect)
How it was run: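 Beta-lactamase reporter, HEK293T PR-UAS-bla line; 2% charcoal-stripped FBS; 6 hr pre-incubation, 37C/5% CO2. Compound + R5020 1 nM final, 16 hr. LiveBLAzer B/G FRET substrate, 2 hr RT; fluorescence intensity read.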

[19] = molecular target: Nuclear receptor subfamily 1 group I member 2 (Homo sapiens) (UniProt O75469); experiment: CYP3A4 induction through human pregnane X receptor (PXR) by small molecules, qHTS assay (AID 1346984); note: nearly all actives have a fitted effect of over 40% in size; note: potency is the fitted concentration of half-maximal effect
How it was run: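 Induction measured in HepG2-based DPX-2 cells co-expressing human PXR and a CYP3A4 promoter-driven luciferase. After a 24-hour compound exposure, cells received CYP3A4 luciferin substrate at 3uM final for 3 hours, and light output was then recorded.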
% is set by controls: 0 for no effect and ±100 for the full control effect.

Sequence of Progesterone receptor (Homo sapiens) (P06401 whole entry, looked up): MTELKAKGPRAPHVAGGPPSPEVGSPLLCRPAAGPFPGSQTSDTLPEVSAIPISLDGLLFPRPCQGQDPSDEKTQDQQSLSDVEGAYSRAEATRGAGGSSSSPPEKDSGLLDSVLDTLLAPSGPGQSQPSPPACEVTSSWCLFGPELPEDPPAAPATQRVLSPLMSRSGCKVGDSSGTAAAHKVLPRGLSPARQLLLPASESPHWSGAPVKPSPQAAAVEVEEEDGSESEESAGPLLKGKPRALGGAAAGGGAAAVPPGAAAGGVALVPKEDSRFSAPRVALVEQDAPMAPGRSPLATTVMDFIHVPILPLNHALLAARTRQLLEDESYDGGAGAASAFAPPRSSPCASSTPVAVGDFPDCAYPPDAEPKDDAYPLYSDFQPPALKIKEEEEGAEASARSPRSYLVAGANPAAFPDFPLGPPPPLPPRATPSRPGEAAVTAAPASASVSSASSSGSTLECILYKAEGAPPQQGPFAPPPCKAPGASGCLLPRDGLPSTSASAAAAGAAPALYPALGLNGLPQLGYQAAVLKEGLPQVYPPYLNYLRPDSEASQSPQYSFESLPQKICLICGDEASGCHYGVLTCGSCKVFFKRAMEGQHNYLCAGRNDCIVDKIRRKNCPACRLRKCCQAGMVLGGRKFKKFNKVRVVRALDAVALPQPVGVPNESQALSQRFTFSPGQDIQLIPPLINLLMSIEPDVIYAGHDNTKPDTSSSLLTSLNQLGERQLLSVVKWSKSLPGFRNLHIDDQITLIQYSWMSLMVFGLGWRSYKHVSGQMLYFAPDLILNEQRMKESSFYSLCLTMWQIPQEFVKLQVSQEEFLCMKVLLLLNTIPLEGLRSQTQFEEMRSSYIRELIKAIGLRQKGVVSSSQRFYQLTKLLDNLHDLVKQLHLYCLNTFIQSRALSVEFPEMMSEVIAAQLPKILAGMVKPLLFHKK
Sequence of Nuclear receptor subfamily 1 group I member 2 (Homo sapiens) (O75469 whole entry, looked up): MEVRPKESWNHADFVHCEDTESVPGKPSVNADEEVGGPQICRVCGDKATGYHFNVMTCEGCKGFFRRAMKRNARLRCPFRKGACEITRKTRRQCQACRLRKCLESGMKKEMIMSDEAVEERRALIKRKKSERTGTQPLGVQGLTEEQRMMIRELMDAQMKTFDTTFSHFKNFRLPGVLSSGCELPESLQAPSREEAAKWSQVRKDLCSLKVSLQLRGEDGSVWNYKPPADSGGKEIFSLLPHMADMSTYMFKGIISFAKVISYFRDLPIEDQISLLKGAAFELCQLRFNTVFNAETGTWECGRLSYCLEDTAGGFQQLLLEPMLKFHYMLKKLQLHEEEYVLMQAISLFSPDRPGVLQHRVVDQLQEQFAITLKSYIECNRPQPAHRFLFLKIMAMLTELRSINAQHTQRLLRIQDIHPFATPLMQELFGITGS
Sequence of Cytochrome P450 2D6 (Homo sapiens) (P10635 whole entry, looked up): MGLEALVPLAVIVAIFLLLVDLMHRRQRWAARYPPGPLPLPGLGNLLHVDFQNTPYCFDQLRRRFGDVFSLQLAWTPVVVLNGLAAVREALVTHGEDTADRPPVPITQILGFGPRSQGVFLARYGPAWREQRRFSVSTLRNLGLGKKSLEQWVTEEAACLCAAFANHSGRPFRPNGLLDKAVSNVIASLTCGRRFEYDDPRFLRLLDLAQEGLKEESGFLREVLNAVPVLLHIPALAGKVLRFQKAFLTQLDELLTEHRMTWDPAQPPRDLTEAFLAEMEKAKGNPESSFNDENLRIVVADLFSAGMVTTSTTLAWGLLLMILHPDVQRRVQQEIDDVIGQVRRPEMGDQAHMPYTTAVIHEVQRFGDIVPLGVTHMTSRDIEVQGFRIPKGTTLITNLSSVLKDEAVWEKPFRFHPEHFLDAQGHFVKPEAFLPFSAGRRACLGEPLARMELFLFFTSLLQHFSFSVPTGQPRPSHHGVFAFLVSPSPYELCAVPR
Sequence of Thyrotropin-releasing hormone receptor (Homo sapiens) (P34981 whole entry, looked up): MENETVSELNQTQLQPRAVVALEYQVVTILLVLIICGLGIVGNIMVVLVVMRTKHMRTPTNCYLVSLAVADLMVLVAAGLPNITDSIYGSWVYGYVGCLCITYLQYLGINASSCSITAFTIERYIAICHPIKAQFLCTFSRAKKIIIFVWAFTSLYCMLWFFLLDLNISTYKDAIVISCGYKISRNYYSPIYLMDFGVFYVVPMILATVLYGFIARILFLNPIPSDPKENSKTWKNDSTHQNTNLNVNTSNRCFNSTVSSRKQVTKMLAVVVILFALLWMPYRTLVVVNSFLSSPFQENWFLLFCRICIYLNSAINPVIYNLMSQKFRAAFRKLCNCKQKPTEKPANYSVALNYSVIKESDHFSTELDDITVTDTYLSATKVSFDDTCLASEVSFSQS

Cc1cc(OI)c(C(C)C)cc1-c1cc(C(C)C)c(OI)cc1C
active: Potency [15] 15.8 µM
inactive: Potency [1] | Potency [2] | Potency [3] | Potency [4] | outcome [5] | outcome [6] | outcome [7] | outcome [8] | Potency [9] | Potency [10] | Potency [11] | Potency [12] | outcome [13] | Potency [14] | Potency [16]

c1ccc(COCc2ccccc2)cc1
inactive: Potency [1] | Potency [2] | Potency [3] | Potency [4] | outcome [5] | outcome [6] | outcome [7] | outcome [8] | Potency [9] | Potency [10] | Potency [11] | Potency [12] | outcome [13] | Potency [14] | Potency [17] | Potency [16]

CCCCOC(=O)CCS
inactive: Potency [1] | Potency [2] | Potency [18] | Potency [4] | outcome [6] | outcome [7] | Potency [10] | Potency [11] | Potency [12] | outcome [13] | Potency [14]

COCCOC(=O)C1=C(C)NC(C)=C(C(=O)OC/C=C/c2ccccc2)C1c1cccc([N+](=O)[O-])c1 (centres undefined)
inactive: Potency [1] | Potency [2] | outcome [5] | outcome [7] | outcome [8] | Potency [9] | Potency [11] | outcome [13]
active: Potency [18] 4.22 µM | Potency [12] 26.6 µM | Potency [14] 29.8 µM | Potency [17] 10.6 µM | Potency [19] 1.58 µM | Potency [15] 1.58 µM | Potency [16] 21.9 µM

Brc1cc(-c2ccc(Br)c(Br)c2Br)cc(Br)c1Br
inactive: Potency [1] | Potency [2] | Potency [3] | Potency [4] | outcome [5] | outcome [7] | outcome [8] | Potency [9] | Potency [10] | Potency [11] | outcome [13] | Potency [14] | Potency [16]

COc1ccc(C(=O)c2cccc(O)c2)c(OC)c1
inactive: Potency [1] | Potency [2] | outcome [5] | outcome [6] | outcome [7] | outcome [8] | Potency [9] | Potency [10] | Potency [11] | Potency [12] | outcome [13] | Potency [16]

O=C(CCCCCCC(=O)Nc1ccccc1)NO
active: Potency [10] 8.41 µM | Potency [11] 4.22 µM | Potency [12] 13.3 µM | Potency [17] 7.5 µM | Potency [16] 5.49 µM
inactive: Potency [1] | Potency [2] | Potency [3] | Potency [4] | outcome [5] | outcome [6] | outcome [8] | Potency [9] | Potency [19] | Potency [15]

O=C(NCCCN1CCOCC1)c1ccc(Cl)cc1
active: Potency [16] 2.45 µM
inactive: Potency [1] | Potency [2] | Potency [3] | Potency [4] | outcome [5] | outcome [6] | outcome [7] | Potency [10] | Potency [11] | outcome [13] | Potency [14] | Potency [17] | Potency [19] | Potency [15]

Nc1c(I)cc(I)c(C(=O)N(CCC(=O)O)c2ccccc2)c1I
inactive: Potency [1] | Potency [2] | Potency [3] | Potency [4] | outcome [5] | outcome [6] | outcome [8] | Potency [9] | Potency [10] | Potency [11] | Potency [12] | outcome [13] | Potency [14] | Potency [16]
active: Potency [17] 26.6 µM

CN(C)CCOC1=Cc2ccccc2Sc2ccc(Cl)cc21
active: Potency [16] 4.36 µM
inactive: Potency [1] | Potency [2] | Potency [3] | Potency [4] | outcome [5] | outcome [6] | Potency [9] | outcome [13] | Potency [14] | Potency [17]

CC(=O)Oc1ccc(C(=C2CCCCC2)c2ccc(OC(C)=O)cc2)cc1
active: Potency [16] 15.5 µM
inactive: Potency [1] | Potency [2] | Potency [4] | outcome [5] | outcome [6] | outcome [7] | Potency [10] | Potency [11] | outcome [13] | Potency [14] | Potency [19] | Potency [15]

CC(C)C(=O)O
inactive: Potency [1] | Potency [2] | Potency [3] | Potency [4] | outcome [5] | outcome [6] | Potency [10] | Potency [11] | Potency [12] | outcome [13] | Potency [14] | Potency [17] | Potency [16]

CSc1ccc(Oc2ccc(S(N)(=O)=O)cc2CN(C)C)cc1C
active: Potency [17] 19.3 µM
inactive: Potency [1] | Potency [2] | Potency [4] | outcome [5] | outcome [6] | outcome [7] | outcome [8] | Potency [9] | Potency [11] | outcome [13] | Potency [14]

CCCCCCCCCCCCCCCCBr
inactive: activity change, negative = cytotoxicity [1] 0.981% [at 19 µM] | activation [2] 1.24% [at 19 µM] | activity change, negative = cytotoxicity [3] 0.653% [at 18.9 µM] | activity change, negative = cytotoxicity [4] 9.85% [at 19 µM] | viability change, negative = cytotoxic [5] -3.09% [at 15.8 µM] | activity change, negative = cytotoxicity [6] -1.12% [at 15.8 µM] | activity change, negative = cytotoxicity [10] -1.37% [at 19 µM] | caspase activation [11] 2.76% [at 19 µM] | activity change, negative = cytotoxicity [12] 4.02% [at 19 µM] | caspase-3/7 activation [13] -0.176% [at 19 µM] | activity change, negative = cytotoxicity [14] 4.64% [at 19 µM] | activation [17] -5.34% [at 19 µM] | activity change, negative = inhibition [16] -8.89% [at 23.6 µM]

C[Si](NC1CCCCC1)(NC1CCCCC1)NC1CCCCC1
inactive: Potency [1] | Potency [2] | outcome [5] | outcome [6] | outcome [7] | outcome [8] | Potency [9] | Potency [10] | Potency [11] | Potency [12] | outcome [13] | Potency [14] | Potency [17]

O=S(=O)(c1ccccc1)c1ccc(Cl)cc1
active: Potency [17] 30.6 µM
inactive: Potency [1] | Potency [2] | Potency [3] | outcome [5] | outcome [6] | outcome [7] | Potency [9] | Potency [10] | Potency [11] | Potency [12] | outcome [13] | Potency [14]

CC1(C)O[C@@H]2C[C@H]3[C@@H]4CCC5=CC(=O)C=C[C@]5(C)[C@H]4[C@@H](O)C[C@]3(C)[C@]2(C(=O)CO)O1
inactive: Potency [1] | Potency [3] | outcome [5] | outcome [8] | Potency [9] | Potency [10] | Potency [11] | Potency [12] | outcome [13] | Potency [14]
active: Potency [2] 133 nM | Potency [19] 1.58 µM | Potency [16] 38.9 µM
